Results taken from PubChem BioAssay AID588727 (Southern Research Specialized Biocontainment Screening …, 2011).
The whole screen tested about 350,000 compounds, of which about 450 (0.13%) were called active. No rule for the calls is given here. Only a sample is shown. Entries with a potency or affinity are not part of this list. Where a SMILES comes first, the peptide text is derived from it. [ ]: non-standard residue; d: D form.

Test: inhibitors of VEEV TC-83 cytopathic effect, confirmation, Vero cells (AID 588727)
Settings: VEEV TC-83 cytopathic effect inhibition, at 20 µM
[1] = stronger effect = higher value unless noted
[2] = measured here: 10K pilot screen inhibition, stronger effect = higher value

CC1CC(C)CN(CCCNC(=O)CN2C(=O)c3cccnc3Oc3ccccc32)C1 (centres undefined)
inhibition [1]: inactive

O=C(CCC(=O)OCC(=O)c1ccc([N+](=O)[O-])cc1)Nc1ccccc1Cl
inhibition [1]: inactive

CCOc1ccc(CN2CCN(Cc3cn(CC)nc3C)CC2CCO)cc1 (centres undefined)
inhibition [1]: inactive

CCOC(=O)c1sc2nc(C)nc(Nc3ccc(OC)cc3)c2c1C
inhibition [1]: 3.17% (inactive)

COc1ccc(C(=O)Nc2ccccc2C(=O)N2CCCCCC2)cc1OC
inhibition [1]: 5.61% (inactive)

CN1CCN(CCC(=O)Nc2ccc(C3CCCC3)cc2)CC1
inhibition [1]: 4.6% (inactive)

O=C(Nc1ccc(N2CCN(C(=O)c3ccco3)CC2)cc1)c1cccnc1Cl
inhibition (stronger effect = higher value): 0.8% (inactive) | inhibition [2]: 1.86%

COc1ccc(C)cc1NC(=O)C1CCN(C(=O)Cc2ccccc2)CC1
inhibition [1]: 0.59% (inactive)

COc1ccc(C(=O)NC(=S)NNC(=O)COc2ccccc2)cc1
inhibition [1]: 1.92% (inactive)

O=C(COc1ccccc1)NNC(=S)NC(=O)c1ccccc1
inhibition [1]: 52.2% (inactive)

COc1ccc(C(=O)NC(=S)NNC(=O)c2ccc(C)cc2)cc1
inhibition [1]: 50.1% (inactive)

Cc1cccc(C)c1OCC(=O)NNC(=S)NC(=O)C1CC1
inhibition [1]: 9.29% (inactive)

COc1ccccc1C(=O)NC(=S)NNC(=O)c1sc2ccccc2c1Cl
inhibition [1]: 0.8% (inactive)

Cc1cccc(C(=O)NC(=S)NNC(=O)COc2c(C)cccc2C)c1
inhibition [1]: 1.29% (inactive)

COc1ccc(C(=O)NNC(=S)NC(=O)c2ccc(OC)cc2)cc1
inhibition [1]: 2.82% (inactive)

COc1ccccc1C(=O)NNC(=S)NC(=O)c1sc2ccccc2c1Cl
inhibition [1]: 4.48% (inactive)

CCCc1nnc(NC(=O)CNc2ccc(F)cc2)s1
inhibition [1]: 1.71% (inactive)

CN(C)c1ccc(CNC(=O)c2cc(S(=O)(=O)N3CCCC3)cn2C)cc1
inhibition (stronger effect = higher value): 0.58% (inactive) | inhibition [2]: 0.765%

Cc1ccc(C)c(S(=O)(=O)N/N=C/c2ccc(N3CCOCC3)cc2)c1
inhibition [1]: 13% (inactive)

COc1ccc(-c2nnc(SCc3cccc(C)c3)n2N)cc1
inhibition [1]: 1.8% (inactive)

O=c1n(Cc2ccccc2Cl)nc2n1-c1ccccc1SC2
inhibition [1]: 1.6% (inactive)

CN1CCN(NC(=O)c2cn(-c3ccccc3)nc2-c2cccc(Br)c2)CC1
inhibition [1]: 4.96% (inactive)

O=C(CCc1ccccc1)NNC(=S)NC(=O)c1ccccc1
inhibition [1]: 8.58% (inactive)

COc1ccc(C(=O)NC(=S)NCCc2ccccc2)cc1
inhibition [1]: inactive

COc1ccc(C(=O)NNC(=S)NC(=O)c2ccco2)cc1
inhibition [1]: 3.21% (inactive)

O=C(NC(=S)NNC(=O)c1cc2ccccc2cc1O)c1ccco1
inhibition [1]: 35.8% (inactive)

CC1CCN(c2ccc(C(=O)OCC(=O)NCCN3C(=O)CSC3=O)cc2[N+](=O)[O-])CC1
inhibition [1]: 2.94% (inactive)

Nc1nc(=O)n(C2CCCO2)cc1Br (centres undefined)
inhibition [1]: inactive

CCCCn1nnnc1SCC(=O)NCc1ccco1
inhibition [1]: 0.76% (inactive)

CCOc1ccc(CCNC(=O)CCc2nnc3ccc(N4CCOCC4)nn23)cc1OCC
inhibition [1]: 0.04% (inactive)

CCN(CC(=O)Nc1ccc(NC(C)=O)cc1)C(=O)C12CC3CC(CC(Cl)(C3)C1)C2
inhibition [1]: inactive

Cn1cc(C(=O)Nc2ccc(Cl)c(Cl)c2)cn1
inhibition [1]: 0.63% (inactive)

O=C(NC(Cc1c[nH]c2ccccc12)C(=O)Nc1ccc(OC(F)(F)F)cc1)c1cccs1 (centres undefined)
inhibition [1]: 11.9% (inactive)

O=C(NC(Cc1c[nH]c2ccccc12)C(=O)N/N=C/c1ccc(Cl)cc1)c1cccs1 (centres undefined)
inhibition [1]: 6% (inactive)

O=C(NC(Cc1c[nH]c2ccccc12)C(=O)O)c1cccs1 (centres undefined)
inhibition [1]: 0.43% (inactive)

O=C(Nc1ccc(F)c([N+](=O)[O-])c1)c1cccs1
inhibition [1]: 0.78% (inactive)

Cc1cc(C)nc(N2C(=O)CC(C(=O)O)NC2=NCCc2c[nH]c3ccccc23)n1 (centres undefined)
inhibition [1]: inactive

COc1ccc(/C=N/NC(=O)c2c(-c3ccccc3)noc2C)cc1
inhibition [1]: 1.23% (inactive)

CN(C)CCCN(C(=O)c1ccc(S(=O)(=O)N2CCc3ccccc32)cc1)c1nc2c(Cl)cccc2s1
inhibition [1]: 12.6% (inactive)

COc1cc2nc(N(CCCN(C)C)C(=O)c3ccc(S(=O)(=O)N4CCc5ccccc54)cc3)sc2cc1OC
inhibition [1]: 5.52% (inactive)

O=C(NC1CONC1=O)OCC(Cl)(Cl)Cl (centres undefined)
inhibition [1]: inactive

CCc1nnc(NC(=O)C2CC(=O)N(Cc3ccco3)C2)s1 (centres undefined)
inhibition [1]: 2.16% (inactive)

Cc1cc(C)c[n+](CC(=O)c2ccc(C)c([N+](=O)[O-])c2)c1
inhibition [1]: 0.1% (inactive)

Cc1cccc[n+]1CC(=O)c1ccc([N+](=O)[O-])cc1
inhibition [1]: inactive

S=C(N/N=C/c1ccc2ncccc2c1)Nc1ccccc1
inhibition [1]: 9.82% (inactive)

COc1ccccc1C(=O)Nc1ccc2c(c1)CCCN2C(=O)c1cccs1
inhibition [1]: 4.26% (inactive)

O=C(Nc1ccc2c(c1)CCCN2C(=O)c1cccs1)c1ccccc1
inhibition [1]: 6.53% (inactive)

CCn1nnnc1SCC(=O)N1CCOCC1
inhibition [1]: 0.74% (inactive)

COc1ccc(N2CC(C(=O)N/N=C/c3cc([N+](=O)[O-])ccc3O)CC2=O)cc1 (centres undefined)
inhibition [1]: 2.03% (inactive)

CCC(C)[C@@H]1NC(=O)N(CCCN2CCCC2=O)C1=O (some centres undefined)
inhibition [1]: 2.56% (inactive)

CC[C@H](C)[C@@H]1NC(=O)[C@H]([C@@H](C)CC)NC(=O)[C@@H](CC(C)C)NC(=O)[C@H](Cc2ccccc2)NC(=O)[C@H](Cc2ccccc2)NC(=O)[C@@H]2CCCN2C(=O)[C@@H]2CCCN2C(=O)[C@H](C(C)C)NC(=O)[C@H](CC(C)C)NC1=O (cyclo(FF[dL]IILVPP))
inhibition [1]: inactive

Cc1ccccc1NC(=O)NCCN1CC1
inhibition [1]: inactive

Cc1ccccc1NC(=O)NCCCN1CCN(C)CC1
inhibition [1]: 0.45% (inactive)

CC(NC(=O)c1cccc(S(=O)(=O)N(C)c2ccccc2)c1)c1cccnc1 (centres undefined)
inhibition [1]: 1.03% (inactive)

C[N+]1(CCCCSc2ccc(O)cc2)CCCCC1
inhibition [1]: inactive

Cc1ccc(NC(=O)CSc2ccc(-c3ccccn3)nn2)cc1
inhibition [1]: 0.64% (inactive)

Cn1nnnc1SCC(=O)Nc1ncc(Cl)cc1Cl
inhibition [1]: 2.56% (inactive)

Cc1ccc(-n2c(SCC(=O)Nc3cccc(S(N)(=O)=O)c3)nc3ccccc32)cc1
inhibition [1]: 2.21% (inactive)

CC(C)(C)NC(=O)CSc1nc2ccccc2n1-c1ccccc1
inhibition [1]: 7.16% (inactive)

Cc1nnc(SCC(=O)Nc2ncc(Cl)cc2Cl)n1Cc1ccccc1
inhibition [1]: 1.6% (inactive)

O=C(CSc1nnc2ccccn12)Nc1ncc(Cl)cc1Cl
inhibition [1]: 3.72% (inactive)

CC(C)NC(=O)CSc1nc2ccccc2n1-c1ccccc1
inhibition [1]: 3.21% (inactive)
